Records with an inconclusive call do not appear. Entries that show only a call come without a potency. A number with no mark means an inactive call. Activity calls are given as the source filed them. Calls come from the whole dose curve; as a rule, active = well fitted cell-killing curve with a large enough effect; inconclusive = small, poorly fitted or top-dose-only effect, or effect the other way; inactive = flat fitted curve, though single readings scatter.
Experiments:
Assay in all cases: Primary qHTS to identify gynecologic anti-cancer compounds using libraries of approved drugs and bioactive compounds (AID 1345084); note: nearly all actives have a fitted effect of over 55% in size
Details in all cases: Gynecologic cancer cell panel viability, ATPlite luminescence, 48 h; series mostly up to 57.5 µM
SKOV3 = tested on: SKOV3
How it was run: (§1)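 Cell viability after 48 h drug treatment, ATPlite luminescence readout; five doses.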

Tov-21-G = tested on: Tov-21-G
How it was run: as §1

Tov112D = tested on: Tov112D
How it was run: as §1
Potency is the fitted concentration of half-maximal effect.

SMILES | Potency (SKOV3) | Potency (Tov-21-G) | Potency (Tov112D) | activity change, negative = cytotoxicity (SKOV3) | activity change, negative = cytotoxicity (Tov-21-G) | activity change, negative = cytotoxicity (Tov112D)
CCC(C)C(=O)Oc1cc(C)ccc1C1(COC(=O)C(C)C)CO1 (stereo unspecified) | inactive | inactive | inactive |  |  | 
O=C1COC2(CCN(S(=O)(=O)c3ccc(-c4ccc5cccnc5c4)cc3)CC2)CN1C1CC1 | inactive | inactive | inactive |  |  | 
C/C=C/C=C/c1cc2c(C=O)c(O)c(CC=C(C)C)cc2o1 | inactive | inactive | inactive |  |  | 
COc1ccc(CCO[C@@H]2O[C@H](CO[C@H]3OC[C@](O)(CO)[C@H]3O)[C@@H](OC(=O)/C=C/c3ccc(O)c(O)c3)[C@H](O[C@@H]3O[C@@H](C)[C@H](O)[C@@H](O)[C@H]3O)[C@H]2O)cc1OC | inactive | inactive | inactive |  |  | 
C/C=C/C1=CC2=C(CO1)C(=O)C(C)(OC(=O)c1c(C)cc(O)cc1OC)C(O)C2 (stereo unspecified) | inactive | inactive | inactive |  |  | 
CC[N+]1(C/C2=C/CCCCCC2)CCC(NC(=O)C2c3cc(Cl)ccc3Oc3ccc(Cl)cc32)CC1 (stereo unspecified) | inactive | inactive | inactive |  |  | 
C/C=C(/C)C(=O)OC1C=C2C3C(C)C(C)C(OC(=O)C(C)C(C)O)CC3(C)CCC2(C)C2(C)CC(OC(C)=O)C3C(C)(C)C(O)C(=O)CC3(C)C12 (stereo unspecified) | inactive | inactive | inactive |  |  | 
CN(C)c1ccc(NC(=O)NS(=O)(=O)c2ccc(Cl)cc2)cc1 | inactive | inactive | inactive |  |  | 
CC(C)(C)c1ccc(C(=O)Nc2cn3cc(-n4ccnc4)ccc3n2)cc1 | inactive | inactive | inactive |  |  | 
CC(C)NC(=O)N1CC[C@H](N=C2Nc3cc(F)ccc3N(CC(F)F)c3ccc(Cl)cc32)C1 |  |  |  | 18.3% [at 11.6 µM] | -31.2% [at 11.6 µM] | -4.53% [at 11.6 µM]
O=C(NCCN1CCN(c2cccc3ccc(O)cc23)CC1)c1ccc(F)cc1 | inactive | inactive | inactive |  |  | 
O=C(COc1ccc2ccccc2c1Br)Nc1cccnc1 | inactive | inactive | inactive |  |  | 
Cc1ccc(F)cc1S(=O)(=O)N[C@@H]1CCN(Cc2ccc(OC(C)C)cc2)C1 | inactive | inactive | inactive |  |  | 
CC(=O)O[C@@H]1[C@@H](O)[C@H](O[C@@H]2[C@@H](O)[C@@H](O)[C@H](O[C@H]3[C@H](O[C@H]4[C@H](O[C@H]5CC[C@@]6(C)C(CC[C@]7(C)C6CC=C6[C@@H]8CC(C)(C)CC[C@]8(C(=O)O)CC[C@]67C)[C@]5(C)CO)O[C@H](CO)[C@@H](O)[C@@H]4O)OC[C@@H](O)[C@@H]3O)O[C@H]2C)OC[C@H]1O (stereo partly specified) |  |  |  | 10.7% [at 11.6 µM] | -11% [at 11.6 µM] | -6.37% [at 11.6 µM]
Cc1ccc(C2(C(=O)N3CCC(n4nc(-c5ccccc5)oc4=O)CC3)CC2)cc1 | inactive | inactive | inactive |  |  | 
NC(=O)c1cccc2[nH]c(-c3ccc(C4CCCN4)cc3F)nc12 (stereo unspecified) | 14.1 µM (active) | 12.6 µM (active) | 15.8 µM (active) |  |  | 
O=C(O)c1ccc(S(=O)(=O)N(Cc2ccc(OC(F)(F)F)cc2)c2ncc(C(F)(F)F)cc2Cl)cc1 | inactive | inactive | inactive |  |  | 
Cc1nc(NC(=O)N2CCCC2C(N)=O)sc1-c1ccnc(C(C)(C)C(F)(F)F)c1 (stereo unspecified) | 8.91 µM (active) | inactive | inactive |  |  | 
O=C(NCCN1CCN(c2cccc3c2OCCO3)CC1)c1ccc(F)cc1 | inactive | inactive | inactive |  |  | 
O=S1(=O)CCN(Cc2cc(NCC3CCOCC3)c3[nH]c(-c4ccccc4)cc3c2)CC1 | inactive | inactive | inactive |  |  | 
O=C(Nc1ncc([N+](=O)[O-])s1)c1ccccc1O | inactive | inactive | inactive |  |  | 
O=S(=O)(c1ccc(Cl)cc1)N1CCN(c2ccnc3cc(Cl)ccc23)CC1 | inactive | inactive | inactive |  |  | 
N#Cc1ccc(N2N=C3c4ccc(C(=O)O)cc4CC[C@@H]3[C@@H]2C2CCCC2)cc1Cl | inactive | inactive | inactive |  |  | 
O=C(NC[C@H](O)CN1CCc2ccccc2C1)c1ccnc(NC2CCC2)c1 | inactive | inactive | inactive |  |  | 

SMILES | Potency (SKOV3) | Potency (Tov-21-G) | Potency (Tov112D) | activity change, negative = cytotoxicity (SKOV3) | activity change, negative = cytotoxicity (Tov-21-G) | activity change, negative = cytotoxicity (Tov112D)
CCCc1cc2c(N3CCN(C4=NCC(C)(C)S4)CC3)ncnc2s1 | 25.1 µM (active) | inactive | inactive |  |  | 
COc1cc2c(cc1OCCCN1CCCC1)N=C(N)C21CCC1 | inactive | inactive | inactive |  |  | 
O=C(Nc1ccccc1)N1CCC(Cc2cnc3ccccc3c2)CC1 | inactive | inactive | inactive |  |  | 
C[C@H]1CC[C@@]2(OC1)O[C@H]1CC3C4CC[C@H]5C[C@@H](O)CC[C@]5(C)C4=CC(=O)[C@]3(C)[C@H]1[C@@H]2C (stereo partly specified) | inactive | inactive | inactive |  |  | 
O=C(OC1CN2CCC1CC2)N1CCc2ccccc2C1c1ccccc1 (stereo unspecified) | inactive | inactive | inactive |  |  | 
CC(C)Oc1ccc(-c2cnc3c(-c4ccnc5ccccc45)cnn3c2)cc1 | inactive | inactive | inactive |  |  | 
C=C1C(=O)OC2CC3(C)C(O)C(=O)C=C(C)C3CC12 (stereo unspecified) | inactive | inactive | inactive |  |  | 
Cc1cn2cc(C(=O)N(C)CCO)cc(NC3CCOc4cccc(C)c43)c2n1 (stereo unspecified) | inactive | inactive | inactive |  |  | 
COC1=CC(=O)O/C1=C(/OC)[C@@H]1O[C@H]1c1ccccc1 | inactive | inactive | inactive |  |  | 
CCCOc1ccc(S(=O)(=O)N2CCN(CCO)CC2)cc1-c1nc2c(CCC)cn(CC)c2c(=O)[nH]1 | inactive | inactive | inactive |  |  | 
Cc1ccc(S(=O)(=O)N2CCC[C@H]2c2ccc(F)cc2)cc1 | inactive | inactive | inactive |  |  | 
COc1ccccc1-c1ccc(-c2cn(C(=O)N3CCCCC3Cc3ccccc3)nn2)cc1 (stereo unspecified) | inactive | inactive | inactive |  |  | 
O=C(Nc1ccc(N(Cc2ccsc2)C(=O)Cn2nnc3ccccc32)cc1)C1CC1 | inactive | inactive | inactive |  |  | 
Cn1cc(C2=C(c3coc4ccccc34)C(=O)NC2=O)c2cc(Br)ccc21 | inactive | inactive | inactive |  |  | 
CCOC(=O)N1c2ccc(C(F)(F)F)cc2C(N(Cc2cc(C(F)(F)F)cc(C(F)(F)F)c2)C(=O)OC)CC1CC (stereo unspecified) | inactive | inactive | inactive |  |  | 
C=C1/C(=C/C=C2\CCC[C@]3(C)[C@@H]([C@H](C)/C=C/[C@H](O)C4CC4)CC[C@@H]23)C[C@@H](O)C[C@@H]1O | inactive | inactive | inactive |  |  | 
COc1ccc(C2Oc3c(OC)cc(CCCO)cc3C2COC2OC(CO)C(O)C(O)C2O)cc1OC (stereo unspecified) | inactive | inactive | inactive |  |  | 
CC(C)=CCC/C(C)=C/COCC1OC(n2ccc(=O)[nH]c2=O)C(O)C1O (stereo unspecified) | inactive | inactive | inactive |  |  | 
CCN(c1cc(-c2ccc(CN3CCOCC3)cc2)cc(C(=O)NCc2c(C)cc(C)[nH]c2=O)c1C)C1CCOCC1 | inactive | inactive | inactive |  |  | 
C[C@@H]1CCCN1CCc1cc2cc(-c3ccc(C#N)cc3)ccc2o1 | inactive | inactive | inactive |  |  | 
C[C@@H]1O[C@@H](O[C@H]2[C@H](OC(=O)[C@]34CCC(C)(C)C[C@H]3C3=CCC5[C@@]6(C)C[C@H](O)[C@H](O[C@@H]7O[C@H](C(=O)O)[C@@H](O)[C@H](O)[C@H]7O)[C@@](C)(CO)C6[C@H](O)C[C@@]5(C)[C@]3(C)C[C@H]4O)O[C@@H](CO)[C@@H]2O)[C@H](O)[C@H](O)[C@H]1O[C@@H]1OC[C@@H](O)[C@H](O[C@H]2OC[C@](O)(CO)[C@H]2O)[C@H]1O (stereo partly specified) |  |  |  | -5.43% [at 6.55 µM] | -13.8% [at 6.55 µM] | -1.13% [at 6.55 µM]
COc1c(C(C)C)c(O)c(O)c2c1C(OC)[C@H]1OC(=O)[C@@]23CCCC(C)(C)[C@H]13 (stereo partly specified) | inactive | inactive | inactive |  |  | 
O=C(NCc1nc2ccccc2c(=O)n1-c1ccc(F)cc1)Nc1ccc(Cl)c(C(F)(F)F)c1 | inactive | inactive | inactive |  |  | 

Reference: PubChem BioAssay (NCATS)
